In PubChem BioAssay (NCATS):
Values without a mark were called inactive. Calls follow the shape of the dose curve; as a rule, active = well fitted activation curve with a large enough effect; inconclusive = small, poorly fitted or top-dose-only effect; inactive = flat fitted curve, though single readings scatter.

Experiment: Confirmation and Secondary Assay for Modulators of Hemoglobin Beta Chain Splicing at IVS2 654 locus (AID 910);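 also: HeLa cells stably carrying EGFP split by mutant beta-globin IVS2-654 intron; % of control where 0% means no effect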
Details: HeLa EGFP-654 splicing reporter, GFP fluorescence, 48 h; series mostly up to 46.1 µM; activation (splicing correction): at the top concentration
From the text: NIH Chemical Genomics Center [NCGC] NIH Molecular Libraries Screening Centers Network [MLSCN] MLSCN Grant: 1 X01 MH080684-01 PI Name: Dr. Ryszard Kole NCGC Assay Overview: Modulation of Alternative Splicing as Therapy Abnormal splicing is associated with a number of diseases, including cancer and genetic diseases such as cystic fibrosis, muscular dystrophy and beta-thalassemia. Alteration of disease associated splicing patterns provides a promising target for treatment. […] Mutations in the second intron of the b-globin gene at positions 654 or 705 are clinically relevant and cause mis-splicing which results in an out of frame gene product. […] EGFP-654 HeLa Cells as screen system. HeLa cell lines were stably transfected with a construct in which the EGFP (enhanced green fluorescent protein) cDNA was interrupted by the second intron of the beta-globin gene (IVS2-654). The ISV2 intron contains mutations which cause mis-splicing of EGFP and premature termination of EGFP which results in a nonfluorescent protein product. […] Expression of the transgene was driven by the CMV promoter. We concluded that a low molecular weight compound, which restored correct splicing of intron 2 would also generate functional EGFP protein, resulting in a fluorescent signal. Thus, the HeLa cells that express the EGFP-654 construct can be used for high throughput screening of a chemical library.
NCGC Assay Protocol Summary: Confirmatory Screening. Freshly thawed HeLa EGFP-654 cells were seeded in 5 ul of optimem media (Invitrogen) containing 2 % fetal calf serum (Hyclone) and 1x penicillin/streptomycin (Invitrogen) at a concentration of 500 cells per well in 1536-well plates. Cells were incubated overnight at 37C in 5% CO2. The next day, cells were treated with DMSO, 500 nM antisense ISV2 654 PNA control oligo, or library compound and allowed to grow at 37C in 5% CO2 for 2 days. The PNA oligo blocked the mutation site in the intron and allowed proper (wild type) splicing to occur, resulting in full length EGFP expression and also allowed for optimization of the assay parameters. Plates were read in the Acumen Explorer (TTP Labtech) using 488 nm laser excitation and 500-520 nm emission PMT filter in a 1 x 8 uM capture mode. Fluorescnet objects ranging in size from 5 to 250 uM were measured and the total peak GFP intensity for each well was used for data analysis. Keywords: Thalassemia, beta-thalassemia, beta-globin, EGFP, ISV2 654, ISV2 705, SSO, PNA, antisense, splicing, MLSMR, MLSCN, NIH Roadmap, qHTS, NCGC

SMILES	activation (splicing correction)
COc1cc2nc(N(C)CCCNC(=O)C3CCCO3)nc(N)c2cc1OC (stereo not given)	1.73%
Cc1ccccc1N1C(=O)c2cc(S(N)(=O)=O)c(Cl)cc2NC1C (stereo not given)	4.49%
Clc1ccc2c(c1)C(N1CCNCC1)=Nc1ccccc1O2	-3.4% [at 38.3 µM]
CC12CC3CC(C)(C1)CC(N)(C3)C2	5.32%
CC(C(=O)O)c1cccc(C(=O)c2ccccc2)c1 (stereo not given)	2.18%
O=C(C1CCCCC1)N1CC(=O)N2CCc3ccccc3C2C1 (stereo not given)	-1.53%
CNCCCC12CCC(c3ccccc31)c1ccccc12	-1.51%
CC(C)NCC(O)c1ccc(O)c(O)c1 (stereo not given)	4.55%
OCCN(CCO)c1nc(N2CCCCC2)c2nc(N(CCO)CCO)nc(N3CCCCC3)c2n1	-5.84%
Nc1ccn([C@H]2CC[C@@H](CO)O2)c(=O)n1	1.42%
CC(C)Cc1ccc(C(C)C(=O)O)cc1 (stereo not given)	-1.86%
CN(C)c1nc(N(C)C)nc(N(C)C)n1	2.63%
O=C1c2c(O)ccc(O)c2C(=O)c2c(NCCNCCO)ccc(NCCNCCO)c21	-2.84%
CCCCc1oc2ccccc2c1C(=O)c1cc(I)c(OCCN(CC)CC)c(I)c1	-1.91% [at 38.3 µM]
CCc1cccc2c3c([nH]c12)C(CC)(CC(=O)O)OCC3 (stereo not given)	-3.3%
CN(C)CCCN1c2ccccc2CCc2ccc(Cl)cc21	-1.34% [at 38.3 µM]
CC(COc1ccccc1)N(CCCl)Cc1ccccc1 (stereo not given)	4.88%
Clc1ccc(C(c2ccccc2Cl)C(Cl)Cl)cc1 (stereo not given)	4.4%
O=C(Nc1ccc([N+](=O)[O-])cc1Cl)c1cc(Cl)ccc1O	-1.34% [at 38.3 µM]
CCCNCC(O)COc1ccccc1C(=O)CCc1ccccc1 (stereo not given)	0.434%

SMILES	activation (splicing correction)
CN(C)CCC=C1c2ccccc2C=Cc2ccccc21	1.6%
NS(=O)(=O)c1cc2c(cc1Cl)NCNS2(=O)=O	3.24%
CCC1(C)CC(=O)NC1=O (stereo not given)	-3.21%
Cc1ccc(C(=O)Nc2ccc(S(=O)(=O)O)c3cc(S(=O)(=O)O)cc(S(=O)(=O)O)c23)cc1NC(=O)c1cccc(NC(=O)Nc2cccc(C(=O)Nc3cc(C(=O)Nc4ccc(S(=O)(=O)O)c5cc(S(=O)(=O)O)cc(S(=O)(=O)O)c45)ccc3C)c2)c1	3.2% [at 38.3 µM]
CC(=O)OCC(CCn1cnc2cnc(N)nc21)COC(C)=O	4.98%
Clc1ccccc1C(c1ccccc1)(c1ccccc1)n1ccnc1	-7.26%
CN1CCN(CCCN2c3ccccc3Sc3ccc(Cl)cc32)CC1	-9.82%
CN(C)CCOC(c1ccccc1)c1ccccc1	6.46%
COc1ccccc1OCC(O)CN1CCN(CC(=O)Nc2c(C)cccc2C)CC1 (stereo not given)	10.4%
CN(C)C(=O)C(CCN1CCC(O)(c2ccc(Cl)cc2)CC1)(c1ccccc1)c1ccccc1	1.8%
Cc1ccc(-c2cc(C(F)(F)F)nn2-c2ccc(S(N)(=O)=O)cc2)cc1	-0.497%
CN(C)C(=N)N=C(N)N	0.937%
NC(=O)NO	2.41%
NC(CO)C(=O)NNCc1ccc(O)c(O)c1O (stereo not given)	10.6%
NCCc1cnc[nH]1	-1.26%
Cn1c(=O)c2c(ncn2C)n(C)c1=O	9.54%
Cn1c(=O)c2[nH]cnc2n(C)c1=O	1.22%
CCC1(c2ccccc2)C(=O)NCNC1=O	7.64%
CN1CCC(=C2c3ccccc3CC(=O)c3sccc32)CC1	0.512%
NC12CC3CC(CC(C3)C1)C2	0.703%
